Test systems include SR leukemia; RPMI-8226 leukemia; OVCAR-8 ovarian; OVCAR-5 ovarian; OVCAR-4 ovarian; SK-OV-3 ovarian; IGROV1 ovarian; OVCAR-3 ovarian; HS 578T breast; NCI/ADR-RES ovarian.
Common to all, as to experiment: NCI-60 one-dose screen, 48 h (100 = growth as untreated, 0 = no growth, -100 = all killed)
Holding throughout (details): 10 µM unless noted

The panel holds about 83,000 compounds, 20% with a hit somewhere; the sample as a whole holds those more often.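 Assay: single dose, 48 h. Readout: percent growth (0 = no net growth; negative = cell death). Active: <10.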 A number with no mark means an inactive call. Activity calls are given as the source filed them.

As to `O=C(O)CCCn1c(SCc2c(Cl)cccc2Cl)nc2ccsc2c1=O`, the growth in the test on SR leukemia is 9.9% (active); in the test on RPMI-8226 leukemia, 19.2%; with OVCAR-8 ovarian it was 28.8%; in the test on OVCAR-5 ovarian, 50.7%; with OVCAR-4 ovarian it was 70.7%; in the test on SK-OV-3 ovarian, 34.3%. Further, the growth in the test on IGROV1 ovarian was 44.9%; in the test on OVCAR-3 ovarian, -20.4% (active); in the test on HS 578T breast, 11.9%; in the test with NCI/ADR-RES ovarian, 4.6% (active).
As for `CCCCn1sc(=O)n(Cc2ccc(CNC(=O)OCc3ccc4c(Cl)cc(Cl)c(O)c4n3)cc2)c1=O`, the growth is 65.6% in the test on SR leukemia; 63% in the test with RPMI-8226 leukemia; 38% with OVCAR-8 ovarian; 98.4% in the test on OVCAR-5 ovarian; 65.2% in the test with OVCAR-4 ovarian; 88.3% in the test with SK-OV-3 ovarian. Moreover, the growth in the test with IGROV1 ovarian was 57.4%; with OVCAR-3 ovarian it was 66.3%; with HS 578T breast, 82.3%; with NCI/ADR-RES ovarian, 9.16% (active).
As for `CC[C@]12C=CCN3CC[C@@]4(c5ccc(OC)cc5N(C)[C@H]4[C@@](O)(C(=O)OC)[C@@H]1OC(=O)CCCN1CCOCC1)[C@@H]32`, the growth in the test on SR leukemia was 111%; in the test on RPMI-8226 leukemia, 96.2%; in the test on OVCAR-8 ovarian, 104%; with OVCAR-5 ovarian, 114%; with OVCAR-4 ovarian, 108%; in the test with SK-OV-3 ovarian, 111%. Also, the growth is 112% in the test on IGROV1 ovarian, 108% in the test on OVCAR-3 ovarian, 107% in the test on HS 578T breast and 106% with NCI/ADR-RES ovarian.
`Cc1cc2nc(-c3c(-c4ccc(F)cc4)nc4sccn34)[nH]c2cc1C`: the growth with SR leukemia is 83.2%; in the test with RPMI-8226 leukemia, 87.9%; in the test with OVCAR-8 ovarian, 96%; in the test with OVCAR-5 ovarian it was 111%; with OVCAR-4 ovarian, 94.7%; in the test on SK-OV-3 ovarian it was 94.9%. The growth in the test on IGROV1 ovarian is 95.9%; with OVCAR-3 ovarian it was 102%; in the test on HS 578T breast it was 103%; in the test on NCI/ADR-RES ovarian it was 91.6%.
As to `CN1CCCc2cc(/C=C3/SC(=S)N(CCc4ccc(O)cc4)C3=O)ccc21`, the growth with SR leukemia is 32.9%; in the test on RPMI-8226 leukemia, 49.5%; in the test with OVCAR-8 ovarian it was 96.6%; with OVCAR-5 ovarian, 108%; in the test with OVCAR-4 ovarian, 87.2%; in the test with SK-OV-3 ovarian, 111%. Besides, the growth was 76% in the test with IGROV1 ovarian, 88.2% with OVCAR-3 ovarian, 93.9% in the test with HS 578T breast and 83.3% in the test with NCI/ADR-RES ovarian.
With `C#CCOc1ccc2ncnc(Nc3cccc(NC(=O)CCl)c3)c2c1`, the growth in the test with SR leukemia was 30.3%; in the test on RPMI-8226 leukemia, 64.2%; in the test with OVCAR-8 ovarian it was 54.6%; in the test with OVCAR-5 ovarian it was 104%; with OVCAR-4 ovarian it was 82.7%; in the test on SK-OV-3 ovarian it was 113%. Further, the growth was -37.7% (active) in the test on IGROV1 ovarian, 51.3% with OVCAR-3 ovarian, 90.5% with HS 578T breast and 90.8% in the test with NCI/ADR-RES ovarian.
Turning to `CCCC(O)Cn1ncc(C(=O)OCC)c1NC(=O)NCc1cccc(F)c1` (stereo not given), the growth was 80.1% in the test on SR leukemia; 75.2% in the test on RPMI-8226 leukemia; 94.8% with OVCAR-8 ovarian; 100% in the test on OVCAR-5 ovarian; 87.2% with OVCAR-4 ovarian; 100% in the test with SK-OV-3 ovarian. Further, the growth in the test on IGROV1 ovarian was 97.2%; in the test with OVCAR-3 ovarian it was 99.7%; in the test on HS 578T breast, 110%; with NCI/ADR-RES ovarian it was 95.5%.
Take `CCOC(=O)CSc1nc2sc3c(c2c(=O)n1-c1ccc([N+](=O)[O-])cc1)CCCCC3`: the growth is 76.7% in the test on SR leukemia; 91.6% with RPMI-8226 leukemia; 58.4% with OVCAR-8 ovarian; 72.2% in the test on OVCAR-5 ovarian; 31% in the test on OVCAR-4 ovarian; 68.3% with SK-OV-3 ovarian. The growth was 68.7% in the test with IGROV1 ovarian, 51.8% in the test with OVCAR-3 ovarian, 39.7% with HS 578T breast and 84.3% with NCI/ADR-RES ovarian.
`CCCCCCCCn1ccc2cc(NC(=O)Cn3cc(CN4CCC(C)CC4)nn3)ccc21`: the growth in the test on SR leukemia was -0.808% (active); with RPMI-8226 leukemia, -40.9% (active); in the test on OVCAR-8 ovarian, 32.8%; in the test with OVCAR-5 ovarian it was 76.7%; in the test with OVCAR-4 ovarian, 63%; in the test on SK-OV-3 ovarian, 79.1%. Moreover, the growth is 39.6% with IGROV1 ovarian, 14.7% in the test on OVCAR-3 ovarian, 59.2% with HS 578T breast and 63.1% in the test on NCI/ADR-RES ovarian.
Take `CN1CCN(Cc2ccc(NC(=O)c3cncc(C#Cc4cncc5[nH]ncc45)c3)cc2C(F)(F)F)CC1`: the growth with SR leukemia is -4.67% (active); in the test on RPMI-8226 leukemia, 1.42% (active); with OVCAR-8 ovarian it was 18.2%; in the test with OVCAR-5 ovarian it was 4.44% (active); in the test with OVCAR-4 ovarian, 10.2%; in the test with SK-OV-3 ovarian it was 8.47% (active). Also, the growth in the test with IGROV1 ovarian is -43.8% (active); in the test on OVCAR-3 ovarian it was 15.8%; in the test on HS 578T breast it was -35.5% (active); with NCI/ADR-RES ovarian, 57.4%.
Consider `COc1cc(C(=O)/C=C/c2ccc(N3CCN(C)CC3)cc2)cc(OC)c1OC`, for which the growth in the test with SR leukemia was 91.2%; in the test with RPMI-8226 leukemia it was 107%; with OVCAR-8 ovarian, 98%; with OVCAR-5 ovarian, 96.5%; in the test with OVCAR-4 ovarian it was 101%; in the test on SK-OV-3 ovarian, 100%. For the same compound, the growth in the test with IGROV1 ovarian is 94.8%; in the test on OVCAR-3 ovarian it was 98.6%; in the test with HS 578T breast, 94.3%; in the test with NCI/ADR-RES ovarian, 95.2%.
`COc1cc(/C=C2\CN(S(=O)(=O)c3ccc(C)cc3)C/C(=C\c3cc(CN4CCCCC4)c(O)c(OC)c3)C2=O)cc(CN2CCCCC2)c1O`: the growth in the test with SR leukemia is -14.6% (active); in the test on RPMI-8226 leukemia it was -39.3% (active); with OVCAR-8 ovarian, -66.4% (active); with OVCAR-5 ovarian it was -86.5% (active); in the test with OVCAR-4 ovarian, -72.7% (active); in the test on SK-OV-3 ovarian it was 115%. The growth with IGROV1 ovarian is -67% (active); in the test on OVCAR-3 ovarian it was -89.4% (active); in the test with HS 578T breast, -33.4% (active); in the test on NCI/ADR-RES ovarian, -47.2% (active).
With `COc1ccc(C2=CN3CC=CCC3CC2=O)cc1` (stereo not given), the growth is 90.3% in the test with SR leukemia; 97.9% in the test on RPMI-8226 leukemia; 91% in the test on OVCAR-8 ovarian; 106% with OVCAR-5 ovarian; 109% in the test with OVCAR-4 ovarian; 106% with SK-OV-3 ovarian. Also, the growth with IGROV1 ovarian is 111%; in the test on OVCAR-3 ovarian, 102%; with HS 578T breast, 98.3%; in the test with NCI/ADR-RES ovarian it was 107%.
As to `CCOc1ccc(/C=N\N=C\c2ccc(OCC)cc2)cc1`, the growth with SR leukemia is 64.3%; with RPMI-8226 leukemia it was 107%; with OVCAR-8 ovarian, 74.5%; with OVCAR-5 ovarian, 76.9%; with OVCAR-4 ovarian, 94.1%; in the test on SK-OV-3 ovarian it was 101%. Further, the growth in the test with IGROV1 ovarian is 78.5%; with OVCAR-3 ovarian, 114%; in the test with HS 578T breast, 106%; in the test with NCI/ADR-RES ovarian it was 78.1%.
Turning to `O=C1Nc2ccc(F)cc2/C1=C\c1nc(-c2ccccc2F)n2ccccc12`, the growth in the test with SR leukemia is 66.7%; in the test with RPMI-8226 leukemia, 96.8%; in the test with OVCAR-8 ovarian, 80.6%; in the test on OVCAR-5 ovarian, 67.2%; in the test on OVCAR-4 ovarian, 110%; in the test with SK-OV-3 ovarian, 101%. In addition, the growth with IGROV1 ovarian was 75.5%; in the test with OVCAR-3 ovarian, 126%; in the test on HS 578T breast it was 103%; with NCI/ADR-RES ovarian, 74.4%.

(Values after PubChem BioAssay (NCI).)
